The nature of experiment [1]: compounds binding Alexa647 anti-His antibody – biochemical, small-molecule microarray, 635 nm fluorescence, artefact control for SMM control protein annotation, primary screen (AID 1128).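 Further: score merges feature fluorescence with signal-to-noise for each printed compound spot.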 To be noted: higher = more signal.
Experiment [2] has as its system Human papillomavirus type 1a E7 protein (residues 1-88). The experiment can be described thus: HPV1a E7 small-molecule binders, primary screen, biochemical, small-molecule microarray, residues 1-88, 635 nm (AID 1129). To be noted: small-molecule microarray binding, fluorescence 635 nm; higher = more signal.
The target of experiment [3] is Focal adhesion kinase 1 (Homo sapiens) (UniProt Q05397). The experiment can be described thus: PTK2 protein binding on printed compound slides – biochemical, small-molecule microarray, 635/667 nm fluorescence, BSA, DTT, primary screen (AID 1130).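 Further: composite of spot emission at 667 nm and signal to noise over triplicate slides.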 The following applies: 635 nm fluorescence, higher = more signal.
Experiment [4] has as its system Fibrinogen (Alexa647-labelled). The experiment can be described thus: Alexa647-fibrinogen binding to printed small molecules – biochemical, small-molecule microarray, 635/667 nm fluorescence, artefact control for SMM control-protein annotation, profiling panel (AID 1131).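 Further: z-score merges 667 nm fluorescence with per-spot signal-to-noise over triplicate slides.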 To be noted: fibrinogen-A647 binding fluorescence, higher = more signal.
The target of experiment [5] is Follistatin (Homo sapiens) (UniProt P19883). The experiment can be described thus: FST protein binding to printed compounds – biochemical, small-molecule microarray, 635/667 nm fluorescence, primary screen (AID 1132). To be noted: 635 nm fluorescence, higher = more signal.
In experiment [6] the target is Fibroblast growth factor 2 (Homo sapiens) (UniProt P09038). The experiment can be described thus: basic fibroblast growth factor binding to printed compounds – biochemical, small-molecule microarray, 635/667 nm fluorescence, primary screen (AID 1133). To be noted: FGF2, fluorescence 635/667, higher = more signal.
Experiment [7] can be described thus: JC-1 mitochondrial potential readout, lung cancer cells – cell-based, A549, JC-1 fluorescence, basal, 24 h, 100 nL, profiling panel (AID 1138).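 Further: A549 lung adenocarcinoma cells under basal conditions with no added stimulus; test concentration not given here.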 To be noted: higher = more signal.
The test system of a further experiment is Lefty1. The experiment can be described thus: Lefty1 protein binding to printed compounds – biochemical, small-molecule microarray, 635/667 nm fluorescence, primary screen (AID 1139). The following applies: fluorescence 635/667, higher = more signal.
Experiment [8] deals with wheat germ agglutinin (Triticum aestivum), Alexa647-labelled. The experiment can be described thus: Alexa647-WGA lectin binding to printed small molecules – biochemical, small-molecule microarray, 635/667 nm fluorescence, artefact control for SMM control-protein annotation, profiling panel (AID 1140).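 Further: score merges 667 nm feature emission with signal to noise over triplicate slides.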 To be noted: WGA-A647 binding, 635 nm fluorescence, higher = more signal.

The target of experiment [9] is Luciferin 4-monooxygenase (Photinus pyralis) (UniProt P08659). The experiment can be described thus: inhibition of purified Photinus pyralis luciferase – biochemical, luminescence, purified enzyme, 2006 set, primary screen (AID 1141).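 Further: cell-free assay with purified firefly luciferase at 100 ng per well in PBS; test concentration not given here.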 The following applies: purified firefly luciferase, SteadyGlo luminescence, 30 min; higher = more signal, called active from +8 up or from −8 down.

For experiment [10], the system named is Wnt5a (protein binding on small-molecule microarray). The experiment can be described thus: small molecules binding Wnt5a protein – biophysical, small-molecule microarray, 635/667 nm fluorescence, primary screen (AID 1142).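 Further: fluorescence read at 667 nm with signal to noise per printed feature.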 To be noted: 635 nm fluorescence, higher = more signal.
Experiment [11] can be described thus: ATP-based viability of Huh7 replicon cells – cell-based, CellTiter-Glo luminescence, basal, 48 h, cytotoxicity control for HCV replication inhibitor project, primary screen (AID 1143).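 Further: Huh7 hepatoma cells carrying a hepatitis C replication reporter with no stimulus; test concentration not given here.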 The following applies: higher = more signal, called active from +8 up or from −8 down.
A short description of experiment [12]: Pseudomonas biofilm growth suppression – PAO1 strain, BacTiter-Glo luminescence, LB-PBS, primary screen (AID 1144). The following applies: P. aeruginosa PAO1 biofilm, 12 h, higher = more signal.
Experiment [13] is described as follows: basal CRE-LacZ reporter activity in PC12 – cell-based, unstimulated, primary screen (AID 1145). The following applies: no forskolin, luminescence, 4.5 h, higher = more signal, called active from +8 up or from −8 down.
Experiment [14] in a line: forskolin-driven CRE-LacZ activity in PC12 – cell-based, CRE-LacZ reporter, forskolin-stimulated, primary screen (AID 1146).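 Further: PC12 cells with 6xCRE LacZ reporter stimulated by forskolin 10 µM; beta-galactosidase reporter signal reflecting CREB driven transcription.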 The following applies: luminescence, 4.5 h, higher = more signal, called active from +8 up or from −8 down.
The target in experiment [15] is Streptavidin (Streptomyces avidinii) (UniProt P22629). The experiment can be described thus: compounds binding control protein streptavidin – biophysical, small-molecule microarray, 635/667 nm fluorescence, artefact control for SMM compound annotation, primary screen (AID 1147).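 Further: signal reflects streptavidin binding to arrayed compounds as a control protein.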 To be noted: higher = more signal.
Experiment [16] is described as follows: probe aInhba binding on compound microarray – biochemical, small-molecule microarray, 635/667 nm fluorescence, primary screen (AID 1148).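 Further: score merges 667nm spot fluorescence with signal-to-noise for antibody binding to printed compounds.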 The following applies: higher = more signal.
The target in experiment [17] is Torsin-1A (Homo sapiens) (UniProt O14656). The experiment can be described thus: TOR1A wild-type binding on microarray – cell lysate, small-molecule microarray, lysate, 635/667 nm, primary screen (AID 1149). To be noted: COS7 hTOR1A-WT lysate, 635 nm fluorescence, higher = more signal.
Experiment [18] shares this target. The experiment can be described thus: torsin A mutant lysate binding on microarrays – cell lysate, small-molecule microarray, COS7 lysate, 635/667 nm fluorescence, primary screen (AID 1150).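 Further: score pools 667 nm emission and signal to noise measuring lysate protein binding.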 To be noted: COS7 hTOR1A mutant lysate, 635 nm fluorescence, higher = more signal.
Experiment [19] deals with Sonic hedgehog protein (Shh). The experiment can be described thus: Sonic hedgehog microarray binding compounds – biochemical, small-molecule microarray, 635/667 nm fluorescence, primary screen (AID 1151).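 Further: Shh protein binding to compounds spotted on small-molecule microarray slides; score combines spot fluorescence intensity with signal-to-noise across triplicate slides.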 The following applies: 635 nm fluorescence, higher = more signal.

Each structure is given as a SMILES string. The source made the active and inactive calls. Unless noted, how the calls were made is not given here.

Sequence of Follistatin (Homo sapiens) (P19883 whole entry, looked up): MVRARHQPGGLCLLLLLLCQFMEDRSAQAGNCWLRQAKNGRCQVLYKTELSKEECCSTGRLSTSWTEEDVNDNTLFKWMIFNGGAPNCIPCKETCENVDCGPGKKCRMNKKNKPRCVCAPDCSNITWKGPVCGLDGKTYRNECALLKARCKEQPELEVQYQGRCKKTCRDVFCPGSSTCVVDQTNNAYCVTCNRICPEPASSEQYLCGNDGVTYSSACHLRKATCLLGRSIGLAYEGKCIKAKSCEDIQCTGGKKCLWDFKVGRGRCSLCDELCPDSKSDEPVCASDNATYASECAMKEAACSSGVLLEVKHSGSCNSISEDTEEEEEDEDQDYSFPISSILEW
Sequence of Streptavidin (Streptomyces avidinii) (P22629 whole entry, looked up): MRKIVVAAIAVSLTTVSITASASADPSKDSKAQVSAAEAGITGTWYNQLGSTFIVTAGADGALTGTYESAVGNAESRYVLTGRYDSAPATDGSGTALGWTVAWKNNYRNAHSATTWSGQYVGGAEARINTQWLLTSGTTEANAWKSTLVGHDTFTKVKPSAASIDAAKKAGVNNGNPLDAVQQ
Sequence of Fibroblast growth factor 2 (Homo sapiens) (P09038 whole entry, looked up): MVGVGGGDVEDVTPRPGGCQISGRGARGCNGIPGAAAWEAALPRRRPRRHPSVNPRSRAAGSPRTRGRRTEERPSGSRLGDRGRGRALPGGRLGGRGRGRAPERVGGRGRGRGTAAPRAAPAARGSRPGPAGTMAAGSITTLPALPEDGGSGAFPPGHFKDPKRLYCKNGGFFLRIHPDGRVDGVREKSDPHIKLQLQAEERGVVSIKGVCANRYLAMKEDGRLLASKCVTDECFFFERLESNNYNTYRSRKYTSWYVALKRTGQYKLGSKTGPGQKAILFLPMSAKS
Sequence of Focal adhesion kinase 1 (Homo sapiens) (Q05397 whole entry, looked up): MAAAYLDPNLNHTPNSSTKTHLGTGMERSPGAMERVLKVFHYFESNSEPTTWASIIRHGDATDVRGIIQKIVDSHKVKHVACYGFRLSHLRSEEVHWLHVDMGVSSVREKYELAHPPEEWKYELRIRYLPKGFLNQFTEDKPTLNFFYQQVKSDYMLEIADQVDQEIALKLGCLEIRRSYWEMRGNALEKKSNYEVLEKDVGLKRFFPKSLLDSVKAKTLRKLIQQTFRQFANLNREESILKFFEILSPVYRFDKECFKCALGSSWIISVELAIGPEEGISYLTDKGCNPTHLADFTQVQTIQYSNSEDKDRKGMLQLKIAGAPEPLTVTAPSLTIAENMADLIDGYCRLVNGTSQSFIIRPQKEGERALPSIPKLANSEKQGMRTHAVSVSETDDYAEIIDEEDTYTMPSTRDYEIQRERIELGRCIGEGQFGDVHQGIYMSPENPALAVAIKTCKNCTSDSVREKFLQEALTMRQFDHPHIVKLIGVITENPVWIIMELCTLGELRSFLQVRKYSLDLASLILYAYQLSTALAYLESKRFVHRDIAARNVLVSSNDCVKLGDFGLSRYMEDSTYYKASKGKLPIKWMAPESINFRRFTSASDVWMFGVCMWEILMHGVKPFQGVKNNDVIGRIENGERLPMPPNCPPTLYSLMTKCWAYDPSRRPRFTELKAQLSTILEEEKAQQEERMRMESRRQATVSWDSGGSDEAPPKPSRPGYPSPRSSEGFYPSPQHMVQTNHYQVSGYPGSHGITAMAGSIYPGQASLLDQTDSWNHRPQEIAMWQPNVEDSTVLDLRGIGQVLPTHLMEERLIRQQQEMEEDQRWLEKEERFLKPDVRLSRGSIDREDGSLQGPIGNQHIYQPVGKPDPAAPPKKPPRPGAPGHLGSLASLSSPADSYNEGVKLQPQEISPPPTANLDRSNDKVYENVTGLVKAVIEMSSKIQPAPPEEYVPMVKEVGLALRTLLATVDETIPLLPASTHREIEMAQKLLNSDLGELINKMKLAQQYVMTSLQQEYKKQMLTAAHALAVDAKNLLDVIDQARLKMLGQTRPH
Sequence of Torsin-1A (Homo sapiens) (O14656 whole entry, looked up): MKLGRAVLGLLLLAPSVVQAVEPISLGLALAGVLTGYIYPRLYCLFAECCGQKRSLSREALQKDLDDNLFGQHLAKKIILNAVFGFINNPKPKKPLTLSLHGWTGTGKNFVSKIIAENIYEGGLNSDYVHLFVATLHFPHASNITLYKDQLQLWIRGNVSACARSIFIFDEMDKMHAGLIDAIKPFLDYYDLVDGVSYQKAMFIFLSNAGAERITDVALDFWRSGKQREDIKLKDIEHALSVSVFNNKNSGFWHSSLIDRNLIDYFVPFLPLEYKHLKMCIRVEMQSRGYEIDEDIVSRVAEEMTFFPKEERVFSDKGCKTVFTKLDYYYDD
Sequence of Luciferin 4-monooxygenase (Photinus pyralis) (P08659 whole entry, looked up): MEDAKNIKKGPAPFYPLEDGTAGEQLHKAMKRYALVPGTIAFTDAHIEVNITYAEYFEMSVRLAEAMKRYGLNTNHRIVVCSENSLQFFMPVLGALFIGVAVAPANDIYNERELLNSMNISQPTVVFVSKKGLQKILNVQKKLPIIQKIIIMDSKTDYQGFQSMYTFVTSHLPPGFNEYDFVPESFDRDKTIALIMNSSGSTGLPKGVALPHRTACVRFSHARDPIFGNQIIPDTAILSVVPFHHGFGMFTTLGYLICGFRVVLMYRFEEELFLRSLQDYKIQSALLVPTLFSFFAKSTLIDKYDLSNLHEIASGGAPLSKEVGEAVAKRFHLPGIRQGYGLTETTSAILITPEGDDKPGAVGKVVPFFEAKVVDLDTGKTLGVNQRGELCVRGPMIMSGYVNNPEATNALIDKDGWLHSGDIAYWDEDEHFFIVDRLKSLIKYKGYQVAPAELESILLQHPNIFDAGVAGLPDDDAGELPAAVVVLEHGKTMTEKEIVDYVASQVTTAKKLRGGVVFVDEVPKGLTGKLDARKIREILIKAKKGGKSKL

`CCCCCCc1nc(C2CC2)cc2c1[Si](C(C)C)(C(C)C)O[C@H]2c1ccccc1`: the composite z-score in [1] was -0.523; in [2] it was -0.873; in [3], 0.0181; in experiment [4], -0.675; in experiment [5], 0.0915; in [6], 0.248. The composite z-score in the experiment with Lefty1 was 1.05; in experiment [8] it was -0.127; in experiment [10] it was -0.0368; in [15], 0.147; in experiment [16], 0.0319; with Torsin-1A (Homo sapiens) [17], 0.338. Further, the composite z-score with Torsin-1A (Homo sapiens) [18] was 0.378; in experiment [19], 1.59. Further, the z-score was -0.911 in [7]; 0.747 (inactive) in [9]; 0.086 (inactive) in experiment [11]; -0.0699 (inactive) in [12]; 0.134 (inactive) in experiment [13]; 0.128 (inactive) in experiment [14].

Take `O=C1NC(=O)C2C1C=CC(C(O)c1c(F)cccc1Cl)N2Nc1ccc(Cl)cc1Cl` (stereo not given): the composite z-score in experiment [1] is 1.23; in [2] it was 1.2; in [3], 1.6; in [4] it was 0.296; in experiment [5] it was -0.0649; in [6] it was -0.891. The composite z-score with Lefty1 is -0.507; in [8] it was 1.31; in experiment [10] it was 0.275; in [15], 1.23; in experiment [16], 0.414; in the experiment with Torsin-1A (Homo sapiens) [17], 0.465. Besides, the composite z-score with Torsin-1A (Homo sapiens) [18] is 1.27; in [19], -0.854. Besides, the z-score in experiment [7] is -1.15; in experiment [9], 0.231 (inactive); in [11] it was -1.37 (inactive); in experiment [12], -0.159 (inactive); in experiment [13] it was 0.632 (inactive); in experiment [14] it was -0.524 (inactive).

Turning to `[N-]=[N+]=NCc1ccccc1[C@@H]1OC(c2ccc(OCCCO)cc2)=N[C@]1(CCS(=O)(=O)c1ccccc1)C(=O)NCC(O)CO` (stereo not given in full), the composite z-score in experiment [1] worked out at 2.39; in experiment [2], 1.28; in experiment [3] it was 0.546; in experiment [4] it was 1.03; in [5], 1.29; in experiment [6], 1.05. The composite z-score with Lefty1 stood at 0.171; in experiment [8] it was 1.16; in experiment [10], 0.541; in experiment [15], 0.962; in [16] it was 0.0073; with Torsin-1A (Homo sapiens) [17], 1.05. Besides, the composite z-score in the experiment with Torsin-1A (Homo sapiens) [18] stood at 1.36; in [19], 0.0169. Besides, the z-score was -0.145 in experiment [7]; -1.93 (inactive) in [9]; -0.866 (inactive) in experiment [11]; -0.701 (inactive) in experiment [12]; 1.71 (inactive) in [13]; -1.17 (inactive) in experiment [14].

Take `O=C1O[C@H](c2ccccc2)[C@H](c2ccccc2)N2[C@H]1[C@@H](C(=O)Nc1nc3ccccc3s1)[C@]1(C(=O)Nc3ccccc31)[C@H]2c1ccc(OCCO)cc1`: the composite z-score stood at 1.55 in experiment [1]; 1.19 in [2]; 0.522 in [3]; 1.01 in experiment [4]; 1.45 in experiment [5]; 1.18 in experiment [6]. For the same molecule, the composite z-score in the experiment on Lefty1 was 1.2; in experiment [8], -0.0258; in experiment [10], 0.433; in [15] it was 0.534; in experiment [16], -0.113; with Torsin-1A (Homo sapiens) [17], 0.927. Further, the composite z-score with Torsin-1A (Homo sapiens) [18] was 1.2; in experiment [19], 1.5. For the same molecule, the z-score in experiment [7] was -2.15; in experiment [9] it was -4.2 (inactive); in experiment [11], -2.91 (inactive); in [12], -0.538 (inactive); in [13], -0.0515 (inactive); in experiment [14], -0.124 (inactive).

Consider `O=C1N(Cc2ccccc2)c2ccccc2[C@@H]2OC(c3ccc(OCCCO)cc3)=N[C@]12Cc1ccccc1`, for which the composite z-score in experiment [1] came out at 0.205; in experiment [2], 1.24; in experiment [3] it was 0.623; in experiment [4] it was 0.787; in [5], 1.12; in [6] it was 1.12. For the same molecule, the composite z-score is 0.183 in the experiment with Lefty1; 0.849 in experiment [8]; -0.0069 in experiment [10]; 0.89 in experiment [15]; -0.0332 in [16]; 0.378 with Torsin-1A (Homo sapiens) [17]. For the same molecule, the composite z-score in the experiment with Torsin-1A (Homo sapiens) [18] stood at 0.534; in experiment [19] it was 0.809. For the same molecule, the z-score was -1.31 in [7]; -3.86 (inactive) in experiment [9]; -4.55 (inactive) in experiment [11]; -0.236 (inactive) in [12]; 1.37 (inactive) in experiment [13]; -1.64 (inactive) in experiment [14].

Values taken from PubChem BioAssay.
